The record followed here is ChEMBL document CHEMBL4513216, “Probing the Open Global Health Chemical Diversity Library for Multistage-Active Starting Points for Next-Generation Antimalarials” (ACS Infect Dis, 2020).

Hit rate of the full screen: of about 69,000 compounds, about 8,600 (12%) showed an effect of 50% or more. Shown is part of a subset that was picked to be rich in strong results.

The assay has as its system Plasmodium berghei. Kind of assay: Screen against P. berghei liver stage (PbLuc), transformed with Luciferase, at 10uM. In kind it is functional, HepG2. The note with it: tested at 10 uM.
In the case of `Cc1cnc(C(=O)N2C[C@@H]3[C@@H](C2)OCC(=O)N3CC2CCCC2)cn1`, the INHIBITION was found to be -18.5%.
The value for `CN(C)C(=O)COC1COC2(CCN(c3cccc(F)c3)CC2)C1` (centres undefined) was 42.7%; that for `CCn1cc(C(=O)NCCc2nc(-c3ccc(C)cc3)n[nH]2)c(C)n1` was 12.8%; that for `Cc1cccc(CN2CCC3(CCN(c4ncccn4)CC3)C2=O)c1` was 42%.
The value for `Cc1nc2ccc(C(=O)N3CCC(COc4ccccn4)CC3)cc2[nH]1` was -6.73%; that for `OCC1CCCN1c1cc(NCc2ccsc2)ncn1` (centres undefined) was 43.2%.
The value for `CCCc1nnc(N[C@H](C)c2ccc(OC)cc2)o1` was 52.8%; that for `CCc1nccn1-c1cncc(C2CCCN2CC(=O)N2CCCC2)n1` (centres undefined) was 4.08%.
Regarding `Cc1ccc(NC(=O)N(C)Cc2cnn(C)c2)cc1OCC(F)F`, the INHIBITION is given as 52.7%.
In the case of `CN(C)[C@@H]1CCN(c2ncc(F)cn2)[C@H]1Cc1ccccc1`, the INHIBITION is reported as -101%.
The figure for `N#Cc1ccccc1CN1CCC2(CC1)CC(c1ccccc1)C(=O)N2` (centres undefined) is 62.8%.
The value for `CC1COCCN1C(=O)c1ccc(=O)n(CCOc2ccccc2)n1` (centres undefined) was 4.41%.
The value for `CC(C)c1nc(C2CCCN2CC(=O)Nc2cccnc2)no1` (centres undefined) was -17.6%; that for `Cc1nn(C)c(C)c1NC(=O)CCn1ncc2ccc(Cl)cc21` was -14.7%.
Regarding `CCOc1ccccc1C(=O)Nn1c(C)cc(C)cc1=O`, the INHIBITION is 44.1%.
The value for `CC1CCCN(c2ccccc2OCC(=O)NC2CC2)C1` (centres undefined) was 42.6%; that for `Cc1nc(N2CCOCC2)nc2c1CN(CC(=O)N(C)C)CC2` was 16.8%; that for `Cc1cnn(CC2CN(CCCS(=O)(=O)N(C)C)CCO2)c1` (centres undefined) was 77.8%.
For `Cc1ncccc1CNCC1CCN(CCO)CC1`, the INHIBITION was found to be -64.9%.
The figure for `Cc1oc(-c2cccs2)nc1C(=O)N1CCCC1Cn1cccn1` (centres undefined) is 36.1%; for `CC(C)CS(=O)(=O)CCNc1ncccn1` it is 10.3%.
In the case of `COc1cccc(N2CCN(Cc3ccc4[nH]ccc4c3)CC2=O)c1`, the INHIBITION is recorded as 10.2%.
The figure for `CC(C)N1CCCC2(CCN(Cc3nncn3C(C)C)C2)C1=O` (centres undefined) is -27.4%.
The figure for `CCCS(=O)(=O)N1CCC(n2nc(-c3cc(C)oc3C)ccc2=O)CC1` is 68.4%; for `CN(Cc1ccc(F)c(F)c1)C(=O)CCc1nc(-c2nnc[nH]2)no1` it is 55.4%; for `COC(=O)c1ccc(CN(C(C)C)C(C)C)o1` it is 42.1%.
The figure for `CC1=C(C(=O)N(C)Cc2n[nH]c3c2CCCCC3)C(C)NC(=O)N1` (centres undefined) is 17.5%.
With `Cc1ccc(S(=O)(=O)NC(=O)CCc2ccccc2)cc1N(C)C`, the INHIBITION amounted to 12.589%.
The value for `CC(C)n1ncc2c1NC(=O)CC21C(=O)Nc2c(Cl)cc(Br)cc21` (centres undefined) was -23.7%; that for `O=C(c1csc(C2CC2)n1)N1CCCC1Cn1cccn1` (centres undefined) was 1.78%; that for `O=C(NCC1CC1)c1n[nH]c2c1CNCC2` was -8.51%.
The value for `Cc1cc(C(=O)N2C[C@@H]3CC[C@H]2CN(C(=O)c2ccncc2)C3)cs1` was 38%.
The figure for `Cc1nc(CC(=O)N2CCC(c3ccn4nccc4n3)CC2)cs1` is 23.9%; for `COCCN1CCC2(CCN(Cc3ccc(OC)cc3)CC2)C1=O` it is 38.3%.
`Cn1cc(Br)cc(NC(=O)Cc2cccs2)c1=O`: the INHIBITION is recorded as 53.3%.
The value for `CC(C)NC(=O)N1CCc2onc(C(=O)Nc3cccnc3)c2C1` was -11%; that for `CC(C)Cc1nc(CCn2cncn2)n(-c2ccc3c(c2)OCCO3)n1` was 41.2%; that for `Cc1cnc2c(c1NCc1ccccn1)c(=O)n(C)c(=O)n2C` was 8.31%.
The value for `CN(C)c1cccc(CNCc2ccc(N3CCOCC3)cc2)c1` was 34.1%; that for `CN(C)C(=O)CN(C)C(=O)c1cnc(Cc2ccc(F)cc2)s1` was 2.37%.
The value for `Cc1ccc(C)c(NC(=O)N(C)Cc2cnn(C)c2)c1` was 39.8%; that for `O=C(CN1CCCC1)N1CCCC1c1nc(O)cc(-c2ccccn2)n1` (centres undefined) was -1.85%; that for `Cc1nc(CCN2CCCCC2)n(-c2ccc(F)cc2)n1` was -8.19%.
Turning to `COC[C@@H]1CCC[C@@]12CN(C(=O)N(C)C)CCO2`, the INHIBITION is 28.5%.
The value for `O=C(NS(=O)(=O)c1ccccc1)c1ccccc1F` was 14.8%.
For the compound `CC(=O)N1CCCC(Cc2cnc(-c3c(C)nn(C)c3C)cn2)C1` (centres undefined), the INHIBITION is reported as -10.4%.
The value for `COCC(=O)N1CCC2(CCc3ccc(F)cc32)CC1` was -30%; that for `CCN(Cc1ccc(O)c(C(=O)O)c1)CC1CCOCC1` was 7.65%; that for `COCC1CCCN(c2cncc(OCc3ccccc3)n2)C1` (centres undefined) was 26.5%.
As to `CCCN(CC(=O)OC)S(=O)(=O)c1cnc2c(c1)c(C)nn2C`, the INHIBITION is 57.6%.
The figure for `CN1C[C@H]2CC[C@@H](C1)N(Cc1ccccc1OCCN1CCOCC1)C2` is -154%; for `CN(C)C(=O)c1ccc(C2CCCN2C(=O)c2cccc3c2OCC3)s1` (centres undefined) it is 81.1%.
The figure for `CNc1nccnc1C1CN(Cc2ccc(OCC(=O)O)cc2)CCO1` (centres undefined) is 26.7%; for `CC1CN(CC(=O)N2CCOCC2)CCN1Cc1nccn1C` (centres undefined) it is 20.915%.
Take `O=C1CC(c2ccncc2)c2c(sc3c2CCCC3)N1` (centres undefined): the INHIBITION came to 20.4%.
The value for `C[C@H]1C[C@@H]2CCN(C(=O)c3cccn3C)C[C@H]2O1` was 25%; that for `CS(=O)(=O)N1CCC2(CC1)CC(CC(=O)NCC1CC1)c1ccccc12` (centres undefined) was 3.69%.
The figure for `CC(NC(=O)NCc1cccnc1N(C)C)c1ccc(F)cc1` (centres undefined) is -12.1%; for `COc1ncccc1CN1C[C@@H]2COC[C@]2(CNC(=O)c2ccno2)C1` it is 29%.
The figure for `CCCN(C(=O)COC)c1nc2c(s1)CCc1c-2cnn1C` is 5.13%; for `N#CCCN(CCC#N)C(=O)CN(C1CC1)C1CCc2ccccc21` (centres undefined) it is -40.5%; for `CCc1nnsc1C(=O)N1CCCN(Cc2ccc(F)cc2)CC1` it is -0.219%.
`COc1ccc(-n2ccc(C(=O)NCCN3CCCCC3)n2)cc1`: the INHIBITION was 40.2%.
On to `CCC1=N[C@@]2(CC[C@@H]3CN(C(=O)NCc4ccccc4C)C[C@@H]32)C(=O)N1`, for which the INHIBITION was found to be 70.7%.
The value for `c1ccc(-n2ccc(CN3CCCC(Cn4cncn4)C3)n2)cc1` (centres undefined) was 15.3%; that for `CCN(Cc1ccoc1)c1ncc(S(N)(=O)=O)s1` was 20.8%; that for `CCN(c1ccc(C(=O)N2CCCCC2)cc1)S(=O)(=O)CC` was 40.3%.
On to `CSCc1cc(F)ccc1CNC(=O)N1CCCC1`, for which the INHIBITION is listed as -110%.
The figure for `CC(C)C(c1cccnc1)N(C)C(=O)Cc1ccc(O)cc1` (centres undefined) is -30%; for `O=C(Cc1cccnc1)N1C[C@H]2CC[C@@H](C1)N(Cc1ccccc1)C2=O` it is 40.4%; for `O=C(c1cnc(NCc2cccnc2)c(Cl)c1)N1CCCCC1` it is 56.3%.
The figure for `O=C(c1cccnc1)N1CCc2ncnc(N3CCOCC3)c2CC1` is 41.6%; for `Cc1nc[nH]c1C(=O)N1CCC2(CN(C)C(=O)O2)C1` (centres undefined) it is -11.2%.
The value for `COCC(=O)N1C[C@@H](OCc2cccnc2)[C@H]2OCCC[C@@H]21` was 26.5%.
Turning to `CNc1nc2cn(C3CCCC3)c(=O)c-2c[nH]1`, the INHIBITION is listed as -24.5%.
The figure for `CC1COCCN1C(=O)Cc1cc(Cl)c2c(c1)OCCO2` (centres undefined) is 26.8%.
The value for `CCC(O)CN1CCN(C(=O)c2cc3ccccc3n2CC)CC1` (centres undefined) was 1.75%.
The value for `O=C(CSc1ccc2c(c1)OCCO2)NS(=O)(=O)c1ccccc1F` was 68.2%.
Take `CCN(CC)[C@@H]1CN(C(=O)c2ccnnc2)[C@@H]2CCCO[C@H]12`: the INHIBITION turned out to be -62.8%.
`Cc1cc(CN2C[C@H](N3CCOCC3)[C@@H]3OCCC[C@@H]32)oc1C`: the INHIBITION amounted to 26.4%.
The value for `CN(C)c1ncccc1CNC(=O)N1CCCC1c1ccsc1` (centres undefined) was -0.847%.
The value for `CCN1CC2(CC1=O)CN(Cc1ccco1)CCN(C(=O)C(C)C)C2` (centres undefined) was 57.4%; that for `Cc1nc(C2CCCN(C(=O)c3cccc(S(C)(=O)=O)c3)C2)no1` (centres undefined) was 51.3%; that for `CCN1CCC(NC(=O)CN2CCCC2Cn2nc(C)nc2C)CC1` (centres undefined) was 31.2%.
The value for `CS(=O)(=O)N1CCC2(CC1)CC(CC(=O)NC1CC1)c1ccccc12` (centres undefined) was 37%; that for `Fc1ccc(CNCc2cc(Br)c3c(c2)OCO3)cc1` was 78%.
With `Cc1[nH]ccc1C(=O)NCc1ncoc1C`, the INHIBITION is listed as -17.3%.
The figure for `Cc1nc(CO[C@H]2CN(Cc3cccs3)[C@@H]3COC[C@H]23)cs1` is 18.2%; for `Cc1cc(C)n(CC2CN(Cc3nc4ccccc4s3)CCO2)n1` (centres undefined) it is 79.9%; for `O=C(NCCc1ccccn1)N1CCOC(c2ccccc2Cl)C1` (centres undefined) it is -4.63%.
The figure for `Cc1noc(NC(=O)c2ccc(Br)o2)n1` is 31.9%; for `O=C(O)CC1COCCN1Cc1ccccc1OCCc1ccccc1` (centres undefined) it is 1.95%; for `CCNC(=O)c1cccc(CNC(=O)c2cnc(C(C)(C)C)s2)c1` it is -6.94%.
The value for `Cc1cnn(CC2CCCCN2CC(=O)N(C)Cc2ccc(C)o2)c1` (centres undefined) was 53.4%; that for `Cc1nn(CC(=O)N(C)Cc2nncn2C(C)C)c(=O)c2ccccc12` was -7.27%; that for `CCCN(Cc1ccc(C#N)cc1)Cc1nnsc1Cl` was 52%.
For the compound `CC(C)(C)c1ccc(OCc2nc3c(c(=O)[nH]2)CCNC3)cc1`, the INHIBITION was -13.3%.
The value for `CC(=O)N1CCCCC1c1nnc2n1CCNC2` (centres undefined) was 38.3%; that for `CC(C)[C@@H]1CN(c2ccc(F)cn2)C[C@H]1NS(C)(=O)=O` was 30.9%; that for `COc1ccc(C2c3c(N)nc(SC)nc3N=C3CCCC(=O)C32)cc1` (centres undefined) was 21.7%.
Turning to `Cc1nc2cc(C(=O)N(CCC#N)CC3CCCO3)ccc2[nH]1` (centres undefined), the INHIBITION is given as -0.371%.
The figure for `O=C1CCC(C(=O)N2CCOC(Cc3cccc4ccccc34)C2)=NN1` (centres undefined) is 53.7%; for `O=C(c1ccnnc1)N1CCC2(CC1)CCN(C(=O)c1cccnc1)C2` it is 16.8%; for `Cn1ncc2c(N3CCCC(C)(O)C3)nc(-c3cccnc3)nc21` (centres undefined) it is 23.5%.
